A selection: hits, their analogues and other compounds. The true share with any hit is near 9.3%.
HCV inhibitor – HCV inhibition; Huh7.5.1 HCVcc-Cre infection, luciferase reporter, 44 h; Potency, µM (highest dose often 41.8 µM), for the others: at the highest dose activity change, negative = inhibition, usual class: inhibitors; hit rate 3.4% among 340,000; AID 651820; further: potency means the concentration at half of the fitted maximal effect
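HCVcc-Cre virus at an moi near 0.5 was added right after compound to cells cultured 4 h from seeding (1,000 cells/well). Luciferase activity was determined 44 h later, 15 min after substrate addition at RT.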
Vaccinia Venus – inhibitors of vaccinia virus (Venus reporter); Vaccinia virus Venus reporter expression, fluorescence; Potency, µM (titrated, usually from 36.5 µM), inactives show at the highest dose activity change, negative = inhibition, hits mostly inhibitors; hit rate 0.46% among 330,000; calls by dose curve; tested in A549 cells; further: potency means the concentration at half of the fitted maximal effect; nearly all actives have a fitted effect of over 30% in size
HCMV antiviral – inhibitors of human cytomegalovirus; activity change, negative = inhibition, % at 57.5 µM; hit rate 4.5% among 410,000; HFF cells, HCMV-luciferase reporter, 72 h; stronger effect = lower value; in the data active means activity change below about -60%; inconclusive means no clear call, values can overlap the other calls; inactive means above about -39%
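Human foreskin fibroblasts infected with luciferase-reporter HCMV at MOI 1 PFU/cell, compounds at two doses. Luciferase measured 72 h post infection; normalized to buffer-only basal and Salinomycin (10uM) controls.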
FMDV inh – antivirals against foot and mouth disease virus; FMDV antiviral cell-based qHTS; Potency, µM (titrated, usually from 57.9 µM), without a hit: at the top dose activity change, negative = inhibition, hits mostly inhibitors; hit rate 1.2% among 410,000; AID 1159524; calls by dose curve; tested in HEK293T cells; further: read-out not given here; potency means the concentration at half of the fitted maximal effect; nearly all actives have a fitted effect of over 45% in size
Sm TGR block – inhibitors of Schistosoma mansoni thioredoxin glutathione reductase; purified TGR, DTNB reduction, TNB absorbance 405 nm; Q962Y6; hit rate 3% among 360,000; Potency, µM (doses to about 114 µM), for inactives: top-dose activity change, negative = inhibition, most hits filed as inhibitors; further: potency means the concentration at half of the fitted maximal effect; nearly all actives have a fitted effect of over 60% in size
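TGR 20 nM + NADPH 100 uM (dispensed conc.), cpd preinc 15 min RT; start with NADPH (500 uM addition) then DTNB (15 mM addition). Kinetic TNB absorbance, 405 nm filter. Four-parameter Hill fit across titration.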
VACV mCherry inh – vaccinia inhibition (mCherry reporter); hit rate 0.63% among 310,000; Vaccinia virus mCherry reporter infection, fluorescence; Potency, µM (top dose mostly 36.5 µM), inactives show top-dose activity change, negative = inhibition, hits mostly inhibitors; AID 720579; calls by dose curve; tested in A549 cells; further: potency means the concentration at half of the fitted maximal effect; nearly all actives have a fitted effect of over 35% in size
* = called active by the depositor; [ ] = dose if it differs, or a comment. Unless noted, the call rests on the fitted dose curve; in most records, active means well fitted curve in the direction sought with a large enough effect; inconclusive means small, poorly fitted or top-dose-only effect, or another doubt; inactive means no such curve, though single readings can be large; an effect the other way counts as inactive or inconclusive. On the % scale 0 is the no-effect control and ±100 the full control effect.

N#Cc1cc([N+](=O)[O-])c(-n2nnc3ccccc32)c([N+](=O)[O-])c1 was read as HCV inhibitor -13.8%, FMDV inh 6.8% and Sm TGR block 14.1µM*.
CC[C@]1(c2ccccc2)C(=O)N(C(=O)OC)N1C(=O)OC was read as HCV inhibitor -74.4%, Vaccinia Venus inconclusive, HCMV antiviral -18.7, FMDV inh -9.9%, Sm TGR block 2.24µM* and VACV mCherry inh inconclusive.
O=S(=O)(O)Sc1ccccc1 was read as Vaccinia Venus -8.4%, HCMV antiviral -87.0*, FMDV inh -11.6% and VACV mCherry inh -17.4%.
Screening COc1ccc(NC(=O)N2CCN(c3nc(-c4cccc(OC)c4)cs3)CC2)cc1 returned HCV inhibitor 6.31µM*, HCMV antiviral -91.5*, FMDV inh 20µM* and Sm TGR block -2.4%.
Screening C/C(=N/O)c1cccc(N2Cc3ccccc3C2)c1 returned HCV inhibitor inconclusive, Vaccinia Venus -4.5%, HCMV antiviral 24.3, FMDV inh 28.7%, Sm TGR block 22.4µM* and VACV mCherry inh inconclusive.
Cc1ccc(NC(=O)Cc2cc(C(=O)O)c3ccccc3n2)c(C)c1 was read as HCV inhibitor 12.6µM*, HCMV antiviral inconclusive and FMDV inh inconclusive.
Screening Cn1c(NCc2ccccc2)nc2cc(-c3ccccc3)sc2c1=O returned Vaccinia Venus -4.9%, HCMV antiviral -3.7, FMDV inh 10.6% and VACV mCherry inh 14.9%.
Cc1cccc2sc(NC(=O)C3CCN(C(=O)c4ccco4)CC3)nc12 was read as HCV inhibitor 11.2µM*, Vaccinia Venus -17.7%, HCMV antiviral 19.8, FMDV inh 2.4%, Sm TGR block -7.9% and VACV mCherry inh 0.0%.
Screening COc1ccc(C(=O)c2c3ccccc3[n+]([O-])n2CCC(N)=O)cc1 returned HCV inhibitor -16.1%, Vaccinia Venus 0.2%, HCMV antiviral -9.4, FMDV inh 10.3%, Sm TGR block -9.7% and VACV mCherry inh -3.9%.
`CCCNS(=O)(=O)/C=C/c1ccccc1` gave HCV inhibitor 21.1%, Vaccinia Venus -13.4%, HCMV antiviral 41.6, FMDV inh 51.6%, Sm TGR block -1.7% and VACV mCherry inh -8.8%.
C/C(=N\Nc1ccccc1C)c1cccnc1 was read as HCV inhibitor -6.5%, Vaccinia Venus -4.7%, HCMV antiviral inconclusive, FMDV inh 44.1%, Sm TGR block 35.5µM* and VACV mCherry inh -16.5%.
`Cc1cnc(NC(=O)c2cccc(S(=O)(=O)N3CC(C)OC(C)C3)c2)s1` (stereo not drawn) gave HCV inhibitor 11.2µM*, HCMV antiviral -23.4, FMDV inh inconclusive and Sm TGR block 10.6%.
Cc1ccc(Nc2nc(N)nc(CSC(=S)N3CCN(c4ccccc4)CC3)n2)cc1 was read as HCV inhibitor -2.1%, Vaccinia Venus -13.2%, HCMV antiviral 24.0, FMDV inh 0.0%, Sm TGR block 3.8% and VACV mCherry inh -8.8%.
For Cc1cccc(OS(=O)(=O)NC(=O)OCC2CCCN3CCCCC23)c1 (stereo not drawn) the results were HCV inhibitor 8.8%, Vaccinia Venus -11.0%, HCMV antiviral -13.7, FMDV inh 31.6µM*, Sm TGR block -3.0% and VACV mCherry inh -9.3%.
For CCCCNC(=O)c1nc(-c2cccc(C(F)(F)F)c2)oc1-c1ccc(OC(F)(F)F)cc1 the results were Vaccinia Venus -3.9%, HCMV antiviral 6.5, FMDV inh -20.1% and VACV mCherry inh -3.2%.
For Cc1[nH]c2c(C(F)(F)F)cccc2c1CCN the results were HCV inhibitor 0.9%, Vaccinia Venus -9.3%, HCMV antiviral 51.3, FMDV inh -19.0% and Sm TGR block 6.1%.
`COc1ccccc1NC(=O)Cn1c2ccccc2c2nc3n(c(=O)c21)CCS3` gave HCV inhibitor -19.6%, Vaccinia Venus -13.7%, HCMV antiviral 20.5, FMDV inh -6.7%, Sm TGR block 7.3% and VACV mCherry inh inactive.
Screening COc1cc(/C=C/C(=O)OCC(=O)N2CCC(C)CC2)ccc1O returned HCV inhibitor -5.7%, Vaccinia Venus -7.7%, HCMV antiviral 3.3, FMDV inh -4.3%, Sm TGR block -0.3% and VACV mCherry inh -4.0%.
For COc1ccccc1CNC(=O)COC(=O)c1ccc(C)c(S(=O)(=O)N2CCOCC2)c1 the results were HCV inhibitor -9.4%, Vaccinia Venus 1.5%, HCMV antiviral -11.0, FMDV inh -10.2%, Sm TGR block -32.7% and VACV mCherry inh inactive.
CCCN(CCC)CC(O)Cn1cc(/C=C/C(=O)c2ccc(C)cc2)c2ccccc21 (stereo not drawn) was read as Vaccinia Venus inconclusive, HCMV antiviral -106.9*, FMDV inh 0.0%, Sm TGR block -9.6% and VACV mCherry inh inconclusive.
Screening O=C(COC(=O)C1CCN(S(=O)(=O)c2cc([N+](=O)[O-])ccc2Cl)CC1)Nc1ncc(Cl)cc1Cl returned HCV inhibitor 11.6%, HCMV antiviral 36.2, FMDV inh 20.0% and Sm TGR block 39.8µM*.
CCOc1ccccc1NC(=O)CC(O)(C(F)(F)F)C(F)(F)F was read as HCV inhibitor 10.1%, HCMV antiviral 26.4, FMDV inh -14.5% and Sm TGR block 0.0%.
`CCOc1cc(/C=N/NC(=O)c2ccncc2)ccc1OC(=O)c1ccccc1` gave HCV inhibitor 7.4%, HCMV antiviral 12.5, FMDV inh -2.2% and Sm TGR block -16.3%.
COc1ccc(-c2cc3nc(NCc4ccc(N(C)C)cc4)n(C)c(=O)c3s2)cc1OC was read as Vaccinia Venus inconclusive, HCMV antiviral inconclusive, FMDV inh 28.2µM* and VACV mCherry inh inactive.
`O=C(CN(Cc1ccc(Br)cc1)S(=O)(=O)c1ccccc1)NCc1cccnc1` gave HCV inhibitor -11.6%, Vaccinia Venus -12.5%, HCMV antiviral -29.3, FMDV inh -12.9%, Sm TGR block 15.7% and VACV mCherry inh -1.8%.
Screening CC(=O)Nc1ccc(S(=O)(=O)N(C)c2ccc(OCC(=O)NCCc3ccccc3F)cc2)cc1 returned HCV inhibitor inconclusive, HCMV antiviral -61.6* and FMDV inh inconclusive.
O=[N+]([O-])/C=C/c1cn(Cc2ccc(Cl)cc2)c2ccccc12 was read as HCV inhibitor inconclusive, Vaccinia Venus inconclusive, HCMV antiviral -38.7, FMDV inh 35.5µM*, Sm TGR block -7.0% and VACV mCherry inh inactive.
Screening O=[N+]([O-])c1ccccc1S(=O)(=O)N1CCN(c2ccccn2)CC1 returned HCV inhibitor -6.3%, HCMV antiviral -15.8, FMDV inh -5.4% and Sm TGR block -22.1%.
`Cc1ccc(S(=O)(=O)N2CCN(C(=O)c3ccccn3)CC2)cc1` gave HCV inhibitor 1.6%, HCMV antiviral 3.8, FMDV inh -9.2% and Sm TGR block -6.6%.
C=C1C(O)[C@@H]2O[C@]3(CC[C@H](/C=C/C(C)[C@@H]4CC(C)=CC5(O[C@H](C[C@@](C)(O)CO)CCC5O)O4)O3)CC[C@H]2O[C@@H]1C(O)CC(C)[C@H]1OC2(CCCCO2)CCC1C (stereo partly drawn) was read as HCV inhibitor 1.41µM*, Vaccinia Venus 10µM*, FMDV inh -13.6% and VACV mCherry inh inconclusive.
